Test results published in PubChem BioAssay.

Assay: TOR pathway reporter MEP2-GFP, retest of hits – S. cerevisiae, flow cytometry GFP, cherry picks, confirmation (AID 2272);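 further: ratio of well signal to plate DMSO mean so 100% equals DMSO level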
Conditions: S. cerevisiae MEP2-GFP strain, 3 h, at 10 µM, stronger effect = higher value;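 active means GFP response above 150% of the DMSO control; inconclusive means Fewer than 70 cells counted for a yeast strain; inactive means the rest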

GFP response vs DMSO, inactive:
Cc1ccc(C(=O)NNC(=S)NC(=O)COc2ccccc2)cc1 153%
O=C(OCc1cc(Cl)ccc1OC(F)F)c1ccc([N+](=O)[O-])o1 100%
O=C(OCCOc1ccccc1)c1n[nH]c2ccccc12 97.5%
O=C1C=CC(=O)N1c1ccc(Sc2ccc([N+](=O)[O-])cc2)cc1 125%
CCn1c(=O)c(C(=O)Nc2ccsc2C(=O)OC)c(O)c2ccccc21 96.8%
COCC(=O)Nc1cc([N+](=O)[O-])ccc1C 102%
O=C1/C(=C\c2ccc(O)c(O)c2)SC(=S)N1Cc1ccccc1 141%
COc1ccc(C(=O)/C=C2/C(=O)Nc3ccccc32)cc1 96.2%
O=C(Nc1cc(Sc2ccccn2)cc([N+](=O)[O-])c1)c1ccc(Cl)cc1 100%
c1ccc(-c2cccc(-c3ccccn3)n2)nc1 106%
CN1CCSc2ccc(C(=O)Nc3cccc(F)c3)cc21 99.5%
Cc1nn(C)cc1C(C)NC(=O)c1cc(COc2ccc(F)c(F)c2)on1 (stereo not given) 100%
Oc1ccccc1/C=N/c1c(-c2ccco2)nc2ccccn12 100%
CC(C(=O)NCCc1ccc(F)cc1)N1CCN(Cc2ccccc2)CC1 (stereo not given) 102%
COc1ccc(C(=O)/C=C2/C(=O)Nc3ccccc32)cc1OC 99.5%
COC(=O)CNc1c(-c2ccccn2)nc2ccc(Br)cn12 102%
C=CCOc1ccc(/C=C2\N=C(C)OC2=O)cc1OC 119%
COc1ccccc1C1CC(c2c(-c3ccccc3)c3cc(Cl)ccc3[nH]c2=O)=NN1S(C)(=O)=O (stereo not given) 119%
COC(=O)Cn1nc(-c2ccccc2)c2ccccc21 109%
COc1ccccc1C(=O)NNC(=O)C(=O)Nc1cccc(Cl)c1C 116%
O=C(NCC(=O)N1CCCC1)c1cccs1 100%
COC(=O)Cc1csc(Nc2ccc(F)c(Cl)c2)n1 95.7%
O=C1C2C3C=CC(CO)(O3)C2C(=O)N1c1ccccc1-c1ccccc1 (stereo not given) 126%
COC(=O)c1ccc(/C=C/C(=O)c2ccc(OC)c(OC)c2)cc1 104%
Cn1c(=O)c2ccccc2n(Cc2cccc(F)c2)c1=O 103%
COc1cc(/C=C/C(=O)c2c(O)cc(C)oc2=O)cc(OC)c1O 105%
O=[N+]([O-])c1cc(Cl)ccc1Sc1ccccn1 112%
COc1ccc(NC(=O)CCc2nc(-c3ccccc3F)no2)cc1 101%
COc1ccc(-c2nnc(NC(=O)c3ccc(S(=O)(=O)N4COCC4(C)C)cc3)o2)cc1 103%
C/C(CCC12CC3CC(CC(C3)C1)C2)=N\NC(N)=S 98.3%
C=CCn1cc(/C=C/c2cc[n+](C)cc2)c2ccccc21 120%
Cc1ccc(S(=O)(=O)Cc2cc(F)c([N+](=O)[O-])cc2[N+](=O)[O-])cc1 127%
CS(=O)(=O)N1N=C(c2ccco2)CC1c1ccccc1 (stereo not given) 99%
NC(=O)CSCc1c(Cl)cccc1Cl 109%
N#C/C(=C\c1c(N2CCCCCC2)nc2ccccn2c1=O)C(=O)NCc1ccco1 98.3%
O=C(OCc1ccco1)c1ccc(S(=O)(=O)N2CCCCC2)cc1 99%
O=C(OCC(=O)N1CCN(C(=O)c2ccco2)CC1)c1cc(-c2ccc(Cl)c(Cl)c2Cl)nc2ccccc12 117%
COc1ccc(/C(C)=N/NC(=O)c2ccc(N(C)C)cc2)cc1 104%
O=C(c1ccccc1Br)N1CCN(c2ccccc2)CC1 109%
O=C(Nc1nc(-c2ccc(Cl)cc2)cs1)c1cccnc1 99%
